Consider 1 compound from PubChem BioAssay AID624308 (National Center for Advancing Translational Sciences (NCATS), 2012).

The target of the assay is Peptidyl-prolyl cis-trans isomerase NIMA-interacting 1 (Homo sapiens) (UniProt Q13526). The experiment in a line: qHTS Assay to Find Inhibitors of Pin1: Hit Validation. The conditions noted are these: Pin1 FP peptide displacement, HiFluor488 probe. The text has this:
The unique chemical properties of Pro allow for the adoption of two completely distinct amide bond conformations (cis and trans). Peptidyl-prolyl cis/trans isomerases (PPIases) are evolutionary conserved enzymes that catalyze cis/trans isomerization of peptidyl-prolyl peptide bonds. Distinct from all other PPIases such as cyclophilins and FK506-binding proteins (FKBPs), Pin1 binds a subset of phos.Ser/Thr-Pro-containing proteins using its protein-targeting WW domain and isomerizes only specific phos.Ser/Thr-Pro bonds, which cannot be effectively catalyzed by other known PPIases. […] The goal of this screen is to find small-molecule inhibitors of Pin1 using a fluorescence polarization competition assay. […]
Pin1 (0.6 uM) was dispensed into black, solid 1536-well plates at 2 uL/well in 10 mM HEPES (pH 7.5), 10 mM NaCl, 0.01% Tween20, 1 mM DTT, and 1% glycerol. […] The plates were measured on a ViewLux plate reader for fluorescence polarization signal using a 480/20 nM nm excitation filter and 540/25 nM nm S and P emission filters with a 20 second exposure. The %Activity was determined from the corrected fluorescence polarization values. […] Concentration-response curves were fitted to the signals arising from the resulting fluorescence polarization. […] Keywords: Peptidyl prolyl isomerase, Pin1, fluorescence polarization, MLSMR, MLPCN, NIH Roadmap, qHTS, NCGC

Results filed as inconclusive are left out. Calls of active or inactive are those of the source. Calls come from the whole dose curve; as a rule, active = well fitted inhibition curve with a large enough effect; inconclusive = small, poorly fitted or top-dose-only effect; inactive = flat fitted curve, though single readings scatter.

Sequence of Peptidyl-prolyl cis-trans isomerase NIMA-interacting 1 (Homo sapiens) (Q13526 whole entry, looked up, the tested form may be a part): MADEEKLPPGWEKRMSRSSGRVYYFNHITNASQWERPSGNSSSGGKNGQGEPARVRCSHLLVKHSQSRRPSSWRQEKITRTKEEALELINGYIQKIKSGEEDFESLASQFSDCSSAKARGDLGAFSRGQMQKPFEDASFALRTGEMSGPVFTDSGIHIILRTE

With `Cc1cc2c(C(C)C)c(O)c(O)c(C=O)c2c(O)c1-c1c(C)cc2c(C(C)C)c(O)c(O)c(C=O)c2c1O`, the Potency is 1.69 µM (active).
